For some of these results: Entries with a potency or affinity are not part of this list.
Key:
Set-up in all cases: scale not given: direction of the effect not stated beside the values
[1] = molecular target: Protein translocase subunit SecA (Escherichia coli (strain K12)) (UniProt P10408); assay: Assay to Identify E. coli SecA ATPase Inhibitors; type: functional; settings: 30 µM
[2] = molecular target: T1, Ubiquitin-activating enzyme e1, putative (Leishmania donovani (strain BPK282A1)) (UniProt E9BSI1); assay: Leishmania donovani Ubiquitin Activating Enzyme (LdE1); type: functional; settings: 30 µM
T1 sequence (whole entry): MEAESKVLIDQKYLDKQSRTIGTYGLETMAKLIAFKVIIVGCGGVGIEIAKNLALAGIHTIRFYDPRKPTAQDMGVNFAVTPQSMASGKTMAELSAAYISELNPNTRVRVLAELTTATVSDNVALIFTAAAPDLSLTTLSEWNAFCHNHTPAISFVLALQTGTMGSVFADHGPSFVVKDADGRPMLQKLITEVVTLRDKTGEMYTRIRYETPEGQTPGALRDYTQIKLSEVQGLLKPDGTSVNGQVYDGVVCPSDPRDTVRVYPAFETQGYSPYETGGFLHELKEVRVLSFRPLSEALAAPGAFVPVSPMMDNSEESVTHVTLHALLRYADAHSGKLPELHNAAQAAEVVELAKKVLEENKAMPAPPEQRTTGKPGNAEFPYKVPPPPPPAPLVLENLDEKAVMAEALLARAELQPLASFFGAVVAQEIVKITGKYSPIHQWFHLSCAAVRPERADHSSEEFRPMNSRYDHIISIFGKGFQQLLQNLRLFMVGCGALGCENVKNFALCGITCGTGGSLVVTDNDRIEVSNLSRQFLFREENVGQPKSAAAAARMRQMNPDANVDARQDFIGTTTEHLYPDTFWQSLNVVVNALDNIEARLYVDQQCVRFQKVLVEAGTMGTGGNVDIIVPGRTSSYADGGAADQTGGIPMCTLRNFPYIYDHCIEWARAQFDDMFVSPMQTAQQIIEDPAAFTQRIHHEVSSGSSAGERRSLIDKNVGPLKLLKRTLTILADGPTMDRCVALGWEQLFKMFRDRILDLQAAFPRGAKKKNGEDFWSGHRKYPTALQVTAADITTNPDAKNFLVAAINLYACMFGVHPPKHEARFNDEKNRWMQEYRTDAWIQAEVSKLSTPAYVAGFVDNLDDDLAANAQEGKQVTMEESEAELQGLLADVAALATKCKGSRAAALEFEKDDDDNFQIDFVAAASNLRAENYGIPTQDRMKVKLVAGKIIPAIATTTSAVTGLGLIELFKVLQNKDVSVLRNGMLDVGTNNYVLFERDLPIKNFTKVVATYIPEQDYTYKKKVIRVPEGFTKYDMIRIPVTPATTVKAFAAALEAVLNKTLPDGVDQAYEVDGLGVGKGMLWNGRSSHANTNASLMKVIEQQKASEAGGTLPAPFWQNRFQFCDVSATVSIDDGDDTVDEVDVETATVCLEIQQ

[3] = molecular target: T2, Aspartate--tRNA(Asp/Asn) ligase (Mycobacterium tuberculosis (strain ATCC 25618 / H37Rv)) (UniProt P9WFW3); assay: Assay for Asp RNA synthetase-1 from Mycobacterium tuberculosis; type: functional; settings: 30 µM; also: in the data most compounds retested in dose-response had high values
T2 sequence (whole entry): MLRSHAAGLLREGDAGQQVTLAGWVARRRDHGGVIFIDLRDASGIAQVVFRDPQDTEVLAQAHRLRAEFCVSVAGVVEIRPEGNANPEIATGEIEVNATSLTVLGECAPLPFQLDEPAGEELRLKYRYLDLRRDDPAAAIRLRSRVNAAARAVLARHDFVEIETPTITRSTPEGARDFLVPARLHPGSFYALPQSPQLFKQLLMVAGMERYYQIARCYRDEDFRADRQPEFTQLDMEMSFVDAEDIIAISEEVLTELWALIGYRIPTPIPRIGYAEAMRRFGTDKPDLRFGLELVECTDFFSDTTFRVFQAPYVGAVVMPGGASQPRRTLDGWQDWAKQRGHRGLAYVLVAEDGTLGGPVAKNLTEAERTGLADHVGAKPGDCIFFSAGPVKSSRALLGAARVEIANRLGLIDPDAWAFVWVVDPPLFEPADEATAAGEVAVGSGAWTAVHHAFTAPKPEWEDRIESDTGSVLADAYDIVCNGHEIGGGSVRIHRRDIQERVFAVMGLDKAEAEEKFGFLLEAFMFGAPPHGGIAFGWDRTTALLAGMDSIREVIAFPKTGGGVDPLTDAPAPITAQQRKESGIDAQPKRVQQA

[4] = molecular target: AMP-activated protein kinase, AMPK (Homo sapiens) (UniProt P54646+O43741+P54619+Q9UGJ0+Q9Y478+Q13131+Q9UGI9); assay: AMP-dependent Kinase enzyme assay. An in vitro enzyme assay that detects ADP turnover that is directly proportional to AMPK activity. This uses naive AMPK that is activated during the assay with MK-8722; type: functional; settings: 30 µM
[5] = molecular target: Sialic acid-binding Ig-like lectin 9 (Homo sapiens) (UniProt Q9Y336); assay: Hs-Siglec9 ALPHAscreen SOP 20170721; settings: 10 µM
Chain of Sialic acid-binding Ig-like lectin 9 (Homo sapiens) (Q9Y336 whole entry): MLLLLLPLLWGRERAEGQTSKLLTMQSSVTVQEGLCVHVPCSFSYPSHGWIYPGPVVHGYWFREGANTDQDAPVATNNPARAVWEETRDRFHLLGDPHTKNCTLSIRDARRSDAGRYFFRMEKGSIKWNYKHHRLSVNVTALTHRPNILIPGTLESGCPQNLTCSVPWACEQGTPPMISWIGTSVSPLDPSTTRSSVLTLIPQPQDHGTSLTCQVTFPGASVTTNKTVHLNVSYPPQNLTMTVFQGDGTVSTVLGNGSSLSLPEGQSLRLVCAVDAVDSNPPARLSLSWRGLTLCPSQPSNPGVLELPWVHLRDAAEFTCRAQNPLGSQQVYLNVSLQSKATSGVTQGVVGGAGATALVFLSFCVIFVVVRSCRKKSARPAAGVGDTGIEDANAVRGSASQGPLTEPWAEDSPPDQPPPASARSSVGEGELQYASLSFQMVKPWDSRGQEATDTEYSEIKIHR

[6] = system: Trypanosoma cruzi; assay: Trypanosoma cruzi phosphomannomutase and mannose-1-phosphate guanylyltransferase assay; type: functional; settings: 10 µM
[7] = molecular target: T3, Arginase-2, mitochondrial (Homo sapiens) (UniProt P78540); assay: in vitro enzyme assay to detect the production of urea directly proportional to the activity of Arginase II; type: functional; settings: 33.3 µM; also: in the data most compounds retested in dose-response had high values
T3 sequence (whole entry): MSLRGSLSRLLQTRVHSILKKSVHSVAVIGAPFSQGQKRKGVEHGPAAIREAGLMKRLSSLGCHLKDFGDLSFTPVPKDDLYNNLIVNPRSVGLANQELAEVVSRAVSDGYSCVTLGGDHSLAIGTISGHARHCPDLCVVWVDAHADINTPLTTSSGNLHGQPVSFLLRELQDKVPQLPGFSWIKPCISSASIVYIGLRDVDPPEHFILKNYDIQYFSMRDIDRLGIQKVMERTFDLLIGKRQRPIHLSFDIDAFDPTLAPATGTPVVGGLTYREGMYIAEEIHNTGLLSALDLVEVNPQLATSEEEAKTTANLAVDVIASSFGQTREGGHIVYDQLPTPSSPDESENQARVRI

[8] = molecular target: T4, Proteasome subunit beta (Trypanosoma cruzi) (UniProt O96673); assay: Trypanosoma cruzi proteasome chymotrypsin-like activity (TcProtChymo) assay.; also: in the data most compounds retested in dose-response had high values; type: functional; settings: 9.37 µM
T4 sequence (whole entry): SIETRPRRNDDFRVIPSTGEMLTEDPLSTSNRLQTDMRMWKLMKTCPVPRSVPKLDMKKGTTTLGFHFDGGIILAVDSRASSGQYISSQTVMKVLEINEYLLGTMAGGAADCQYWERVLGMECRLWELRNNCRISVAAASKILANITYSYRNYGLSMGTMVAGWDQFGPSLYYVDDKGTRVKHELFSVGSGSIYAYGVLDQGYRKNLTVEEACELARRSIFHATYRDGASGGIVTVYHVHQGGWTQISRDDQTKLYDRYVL

[9] = species on record: Homo sapiens; assay: To identify inhibition of the IFN signalling (Jak-Stat) pathway via expression of an eGFP reporter gene under the control of an IFN-stimulated response element (ISRE) containing MxA promoter.; type: functional; settings: 30 µM
[10] = molecular target: Shiga toxin 2 (Escherichia coli O157:H7) (UniProt P09385+P09386); assay: E. coli 0.157:H7 Shiga Toxin SOP - stx2 screening assay; type: functional; settings: 30 µM
[11] = molecular target: T5, Tyrosyl-tRNA synthetase, putative (Trypanosoma cruzi (strain CL Brener)) (UniProt Q4DSP6); assay: Trypanosoma cruzi tyrosyl tRNA synthetase (TcYRS) _High Tyrosine SOP; type: functional; settings: 30 µM; also: in the data most compounds retested in dose-response had high values
T5 sequence (whole entry): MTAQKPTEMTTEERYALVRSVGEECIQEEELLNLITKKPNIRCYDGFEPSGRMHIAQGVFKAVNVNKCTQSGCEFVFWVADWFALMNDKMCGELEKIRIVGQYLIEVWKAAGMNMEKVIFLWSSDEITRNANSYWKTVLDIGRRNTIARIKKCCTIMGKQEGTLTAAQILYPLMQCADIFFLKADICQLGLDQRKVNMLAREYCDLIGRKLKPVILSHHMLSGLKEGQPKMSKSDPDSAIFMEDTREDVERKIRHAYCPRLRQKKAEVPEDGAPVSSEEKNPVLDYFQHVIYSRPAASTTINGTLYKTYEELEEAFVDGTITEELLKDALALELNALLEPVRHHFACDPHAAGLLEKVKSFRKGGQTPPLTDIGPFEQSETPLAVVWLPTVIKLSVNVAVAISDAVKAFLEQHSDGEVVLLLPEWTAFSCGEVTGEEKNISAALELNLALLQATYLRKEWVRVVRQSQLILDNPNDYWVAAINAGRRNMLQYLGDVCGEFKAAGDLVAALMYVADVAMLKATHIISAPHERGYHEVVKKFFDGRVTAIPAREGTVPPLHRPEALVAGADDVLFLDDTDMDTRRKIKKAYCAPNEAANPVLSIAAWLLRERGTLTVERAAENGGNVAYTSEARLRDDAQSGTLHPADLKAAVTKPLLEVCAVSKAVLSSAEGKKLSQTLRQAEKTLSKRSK

[12] = molecular target: T5, Tyrosyl-tRNA synthetase, putative (Trypanosoma cruzi (strain CL Brener)); assay: Trypanosoma cruzi tyrosyl tRNA synthetase (TcYRS) SOP; type: functional; settings: 30 µM
[13] = molecular target: Chromo domain-containing protein 1 (Saccharomyces cerevisiae (strain ATCC 204508 / S288c) (Baker's yeast)) (UniProt P32657); assay: ScCHD-1 Enzyme Inhibition Assay; type: functional; settings: 30 µM; also: in the data most compounds retested in dose-response had high values
Chain of Chromo domain-containing protein 1 (Saccharomyces cerevisiae (strain ATCC 204508 / S288c) (Baker's yeast)) (P32657 whole entry, the tested form may be a part): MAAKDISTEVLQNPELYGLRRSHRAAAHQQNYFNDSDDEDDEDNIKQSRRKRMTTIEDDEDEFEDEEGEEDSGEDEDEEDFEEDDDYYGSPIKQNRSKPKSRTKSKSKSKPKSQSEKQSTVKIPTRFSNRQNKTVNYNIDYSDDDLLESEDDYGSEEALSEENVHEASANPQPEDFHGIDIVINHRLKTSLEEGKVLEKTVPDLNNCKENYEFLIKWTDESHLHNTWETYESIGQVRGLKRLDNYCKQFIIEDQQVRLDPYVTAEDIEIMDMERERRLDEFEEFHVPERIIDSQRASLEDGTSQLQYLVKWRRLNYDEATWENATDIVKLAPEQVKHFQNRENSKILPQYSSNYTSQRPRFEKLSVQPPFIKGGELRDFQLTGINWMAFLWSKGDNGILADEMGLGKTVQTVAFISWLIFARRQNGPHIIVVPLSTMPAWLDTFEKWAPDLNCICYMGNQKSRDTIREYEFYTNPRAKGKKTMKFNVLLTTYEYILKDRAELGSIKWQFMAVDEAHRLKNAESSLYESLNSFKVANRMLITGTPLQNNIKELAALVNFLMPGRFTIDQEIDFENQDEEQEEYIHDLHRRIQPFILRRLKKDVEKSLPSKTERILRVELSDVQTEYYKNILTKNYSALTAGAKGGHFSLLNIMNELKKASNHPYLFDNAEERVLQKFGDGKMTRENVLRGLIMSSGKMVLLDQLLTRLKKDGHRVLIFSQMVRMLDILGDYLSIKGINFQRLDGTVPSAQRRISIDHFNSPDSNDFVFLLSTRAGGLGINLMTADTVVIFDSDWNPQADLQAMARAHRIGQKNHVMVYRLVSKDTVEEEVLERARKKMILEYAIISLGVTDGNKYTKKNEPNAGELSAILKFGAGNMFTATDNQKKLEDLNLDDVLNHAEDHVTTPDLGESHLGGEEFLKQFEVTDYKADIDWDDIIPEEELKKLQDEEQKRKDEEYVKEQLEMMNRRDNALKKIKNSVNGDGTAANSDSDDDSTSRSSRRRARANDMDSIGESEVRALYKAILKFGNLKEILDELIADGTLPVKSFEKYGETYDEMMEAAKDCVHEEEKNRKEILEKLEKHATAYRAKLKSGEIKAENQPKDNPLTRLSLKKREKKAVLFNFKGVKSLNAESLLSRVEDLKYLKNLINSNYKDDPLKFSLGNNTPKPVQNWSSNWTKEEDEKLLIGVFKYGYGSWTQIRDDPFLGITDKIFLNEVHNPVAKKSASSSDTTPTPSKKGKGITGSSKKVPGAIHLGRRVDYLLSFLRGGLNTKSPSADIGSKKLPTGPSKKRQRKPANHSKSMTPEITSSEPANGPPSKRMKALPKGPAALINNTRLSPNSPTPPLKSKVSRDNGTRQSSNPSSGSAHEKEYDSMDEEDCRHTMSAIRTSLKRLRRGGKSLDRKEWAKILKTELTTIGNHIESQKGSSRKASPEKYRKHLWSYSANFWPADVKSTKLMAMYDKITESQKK

Chain of Protein translocase subunit SecA (Escherichia coli (strain K12)) (P10408 whole entry): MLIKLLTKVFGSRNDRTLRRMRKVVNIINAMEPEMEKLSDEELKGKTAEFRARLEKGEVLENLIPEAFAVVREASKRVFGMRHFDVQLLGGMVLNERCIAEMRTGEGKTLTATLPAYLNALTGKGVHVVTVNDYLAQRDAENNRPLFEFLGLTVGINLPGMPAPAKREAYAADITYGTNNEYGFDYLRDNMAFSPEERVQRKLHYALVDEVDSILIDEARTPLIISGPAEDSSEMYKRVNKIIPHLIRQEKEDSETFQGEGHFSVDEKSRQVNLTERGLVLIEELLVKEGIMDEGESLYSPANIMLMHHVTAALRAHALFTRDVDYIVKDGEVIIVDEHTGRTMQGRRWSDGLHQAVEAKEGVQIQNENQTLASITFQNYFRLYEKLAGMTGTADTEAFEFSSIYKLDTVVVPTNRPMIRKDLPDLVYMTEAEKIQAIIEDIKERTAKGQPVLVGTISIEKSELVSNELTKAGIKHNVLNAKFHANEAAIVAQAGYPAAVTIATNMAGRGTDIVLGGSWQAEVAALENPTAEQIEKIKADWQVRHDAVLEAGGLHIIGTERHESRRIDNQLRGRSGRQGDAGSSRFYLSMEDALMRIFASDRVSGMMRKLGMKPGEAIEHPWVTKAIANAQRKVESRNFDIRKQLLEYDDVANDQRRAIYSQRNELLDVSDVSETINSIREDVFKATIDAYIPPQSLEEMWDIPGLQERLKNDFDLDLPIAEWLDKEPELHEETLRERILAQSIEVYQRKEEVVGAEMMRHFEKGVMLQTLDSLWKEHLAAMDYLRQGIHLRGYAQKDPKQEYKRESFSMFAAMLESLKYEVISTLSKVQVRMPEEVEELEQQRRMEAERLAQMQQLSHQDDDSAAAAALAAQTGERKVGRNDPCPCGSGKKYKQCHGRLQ

Row | SMILES | Percent Effect [1] [%] | Percent Effect [2] [%] | Percent Effect [3] [%] | Percent Effect [4] [%] | Percent Effect [5] [%] | Percent Effect [6] [%] | Percent Effect [7] [%] | Percent Effect [8] [%] | Percent Effect [9] [%] | Percent Effect [10] [%] | Percent Effect [11] [%] | Percent Effect [12] [%] | Percent Effect [13] [%]
1 | CNC(=O)c1ccc2c(c1)C1(CCN(CC(C)C)CC1)C(=O)N2 | -7.23 | 5.41 | 3.94 | -0.561 | -0.632 | -4.2 | 0.248 | 3.52 | 3.77 | 7.05 | 4.3 | 11.1 | -2.94
2 | c1cnc(NC[C@@H]2CCC[C@@H]3CN(Cc4cccnc4)C[C@@H]32)nc1 | 0.229 | 10.8 | -0.324 | -2.93 | -7.32 | 1.56 | 25.4 | 15.5 | 10.2 | -34.3 | 13.9 | 18.3 | -3
3 | CCN1CCC(c2cncc(N(C)C)n2)CC1 | -1.04 | 13.3 | -2.49 | 1.31 | -3.05 | -2.76 | -3.96 | 13.5 | 6.71 | -7.25 | 3.19 | 11.5 | -4.48
4 | CCn1cc(CN2CCCN(C(=O)Cc3cccs3)CC2)cn1 | -4.84 | 22.8 | -2.8 | -10.6 | 3.48 | 6.52 | -0.76 | 15.6 | -4.27 | -21.2 | 10.3 | 29.1 | -8.38
5 | c1cc(CN2C[C@@H]3COC[C@]3(COCC3CC3)C2)ccn1 | 1.31 | 14.7 | -0.406 | -2.54 | -3.01 | -4.13 | -1.58 | 7.58 | -2.49 | -47.3 | 2.12 | 7.69 | -2.5
6 | Cn1ccnc1CN1CCC2(CC(=O)N(c3cncnc3)C2)C1 (stereo not given) | -1.68 | 2.7 | -3.41 | 10 | 1.79 | -2.64 | 2.23 | 21.2 | 2.89 | 0.165 | 2.16 | 12.8 | 1.86
7 | CC(C)NC(=O)[C@H]1C[C@@H]2[C@@H](C1)OCCN2Cc1cccnc1 | 1.37 | -5.33 | 3.61 | 10.3 | 6.39 | -4.25 | -52.9 | 1.54 | 7.17 | -9.38 | 3.12 | 2.5 | -0.286
8 | Cc1noc(C)c1CN1C[C@H](OCC2CC2)[C@H]2OCCC[C@H]21 | -4.83 | 8.11 | -3.74 | -3.37 | 5.64 | 0.293 | 4.71 | 8.84 | -6.54 | -3.9 | 7.53 | 11.1 | -10.2
9 | COc1ccc(C2SCC(=O)Nc3ccsc32)cc1 (stereo not given) | -5.35 | -12 | 4.36 | 29 | 5.11 | -5.5 | 1.94 | 13.9 | 30.7 | -15.2 | 10.6 | 2.56 | 11.2
10 | O=C1[C@H]2CN(Cc3ccoc3)C[C@H]2CN1Cc1ccncc1 | -3.37 | 7.79 | 3.69 | 2.81 | 28.9 | -4.23 | 4.14 | 7.32 | -1.81 | -39.9 | 3.23 | 8.64 | 10.5

From ChEMBL document CHEMBL3988442, “University of Dundee, Small-Polar-MMV Screening Library” (2021)
